# From PubChem
# tim10-1 inh = tim10-1 yeast growth inhibition; AID 463190; hit rate 2.2% among 330,000; inhibition, % at 20 µM; S. cerevisiae tim10-1 ts strain growth, BacTiter-Glo, 24 h;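 active = inhibition of at least 40%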;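 note: mutant grown at 25 °C; 0% = DMSO wells with yeast and 100% = wells holding no yeast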
# NLRP3 yeast inh = NALP3 inhibition in yeast; AID 2825; Yeast reconstituted NLRP3/ASC/caspase-1, beta-gal luminescence, 24 h; hit rate 0.39% among 330,000; inhibition, % at 10 µM;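 active = inhibition of 50% or more; inactive = inhibition below 50%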;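 note: plate controls were induced DMSO wells for no effect and uninduced yeast grown without galactose for full effect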
# TIM10 inh = TIM10 yeast growth inhibition; inhibition, % at 10 µM; S. cerevisiae TIM10 strain growth, BacTiter-Glo luminescence, 24 h; hit rate 1.4% among 330,000;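 active = inhibition of 40% or more at the single tested concentration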;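 note: wild-type TIM10 isogenic control strain grown at permissive 25 °C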
# PfHsp90 yeast 2 = inhibits growth of yeast expressing Plasmodium falciparum Hsp90 | S. cerevisiae expressing PfHsp90, BacTiter-Glo ATP, 48 h; yeast lacking PDR1 and PDR3 efflux regulators | inhibition, % at 9.4 µM | hit rate 0.32% among 310,000;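 active = every replicate shows inhibition above about 80%, whatever the replicate mean, limit read from the data; inconclusive = mean inhibition reaches the set limit but some replicate falls short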;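 note: 0% = DMSO neutral controls and 100% = 20 µM radicicol positive controls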
# tim23-1 inh = growth inhibitors of tim23-1 mutant yeast; S. cerevisiae tim23-1 growth, BacTiter-Glo luminescence, 24 h; inhibition, % at 20 µM; hit rate 1.3% among 330,000; AID 463212;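 active = growth inhibition of the mutant yeast at or above 50%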;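 note: temperature-sensitive mutant grown at 25 °C; plate controls were DMSO-treated mutant yeast for no effect and medium wells lacking yeast for full effect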
# NALP1 yeast inh = NALP1 inhibition | S. cerevisiae NALP1/ASC/caspase-1 growth, X-gal OD620, 72 h | inhibition, % at 10 µM | hit rate 0.61% among 280,000 | AID 2071; in the data active = inhibition mostly above about 24%, no sharp cut-off; inactive = mostly below about 32%
# tim10-1 conf = tim10-1 yeast growth inhibition, confirmed; S. cerevisiae tim10-1 ts strain growth, BacTiter-Glo, 24 h; inhibition, % at 20 µM; AID 463213; shares compounds with tim10-1 inh; hit rate 56% among 7,400;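 active = inhibition of yeast growth at or above a set limit in either of two repeat tests at 20 µM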;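 note: tim10-1 mutant grown at permissive 25 °C to find synthetic lethal compounds; 0% = DMSO yeast wells and 100% = medium wells without yeast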
# TIM10 conf = TIM10 yeast growth inhibition, confirmed. shares compounds with TIM10 inh. S. cerevisiae tim10 strain growth, BacTiter-Glo luminescence, 24 h. inhibition, % at 10 µM. hit rate 63% among 4,600;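 active = inhibition of yeast growth at or above a set limit in either of two replicates at 10 µM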;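 note: this counterscreen used the strain with wild-type TIM10; 0% = yeast with DMSO and 100% = medium wells lacking yeast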
# * hit, by the source's call; ? = inconclusive; . = no result shown. Only some compounds are listed: those with a hit (about 4.2% of all), similar ones and a draw of the others.
SMILES,tim10-1 inh,NLRP3 yeast inh,TIM10 inh,PfHsp90 yeast 2,tim23-1 inh,NALP1 yeast inh,tim10-1 conf,TIM10 conf
Cc1ccc(N2Cc3ccccc3C2=S)cc1,41.6*,31.2,2.9,-68.2,30.9,41.2,26.3,.
FC(F)(F)c1cccc(Cc2noc(CN3CCC(c4ccncc4)CC3)n2)c1,44.2*,10.2,42.1*,-5.2,44.8,6.7,41.5*,43.3*
O=C(O)/C=C/c1cn(-c2ccccc2)nc1-c1cccc([N+](=O)[O-])c1,16.9,11.6,-7.8,-12.2,27.2,1.7,.,.
O=C(Nc1ccccc1N1CCOCC1)c1ccc([N+](=O)[O-])s1,65.7*,8.4,61.4*,103.4*,14.2,.,71.6*,84.1*
Cc1cccc(NC(=O)c2cc3n(n2)C(C(F)(F)F)CC(c2ccc4c(c2)OCO4)N3)c1 (centres undefined),40.7*,21.5,62.2*,-16.3,41.8,5.2,47.5*,59.5*
Cc1cccc(C(=O)Nc2cccc(Br)c2)c1[N+](=O)[O-],57.7*,0.6,64.9*,-19.1,43.4,-5.0,54.0*,50.5*
COc1cc(OC)c(C(=O)Oc2ccc3c(c2)OCO3)cc1OC,20.2,7.9,5.5,-26.6,17.2,22.1,.,.
COc1ccc(C(=O)NC(=S)N(Cc2ccccc2)Cc2ccccc2)cc1,46.5*,21.6,47.8*,-67.5,16.7,7.7,35.0*,39.0*
COc1cc(OC)c(NC(=O)CN(C)S(=O)(=O)c2ccc(-c3ccc(=O)[nH]n3)s2)cc1Cl,14.7,2.2,20.3,-13.4,16.0,6.9,.,.
COc1ccc2c(c1)CC1c3c(cc4c(c3-2)OCO4)CC[N+]1(C)[O-] (centres undefined),-61.2,14.0,8.4,-0.2,15.2,10.3,.,.
Cc1c(/C=N/NC(N)=O)c2ccccn2c1C(=O)c1ccncc1,9.5,0.4,-7.8,-27.0,13.3,3.2,.,.
Oc1ccc(-c2nccc(-c3ccc(Br)cc3)n2)cc1,46.9*,-3.7,41.3*,-8.4,44.3,6.5,48.5*,63.5*
O=C(CN1CCN(S(=O)(=O)c2ccc3ccccc3c2)CC1)Nc1ccc2c(c1)CCC2,43.6*,14.8,53.3*,-47.7,27.1,34.0,45.6*,12.9
COc1cccc(C(=O)NC(=S)Nc2ccccc2N2CCCC2)c1,41.2*,16.2,49.2*,-25.7,34.8,-16.9,30.4*,43.7*
Cc1ccc(C)c(Nc2nc3ccccc3n3cnnc23)c1,9.4,7.7,20.6,-17.2,13.6,0.2,.,.
COc1ccccc1C(=O)NNC(=S)NC(=O)c1sc2ccccc2c1Cl,8.4,21.9,-7.3,-18.1,-37.2,2.6,.,.
COc1ccc(/C=N/Nc2ncnc3scc(-c4ccccc4)c23)cc1OC,31.8,7.3,57.9*,-2.4,26.2,7.5,.,43.8*
CC1CCCCC12NC(=O)N(CC(=O)Nc1cccc(S(=O)(=O)N3CCCCC3)c1)C2=O (centres undefined),-2.7,-3.4,1.6,19.9,2.9,.,.,.
Clc1ccc(-c2noc(CSc3nnc(Cc4cccs4)n3-c3ccccc3)n2)cc1,30.7,13.2,97.2*,3.1,33.6,16.6,.,21.8
COc1ccc2c(CC(=O)NC(Cc3ccc(Cl)cc3)C(=O)O)cc(=O)oc2c1C (centres undefined),26.7,19.0,-0.8,-6.6,19.2,-51.2,.,.
C=C(C)C1CC=C(C)/C(=N/NC(=O)c2ccc(NC(=O)c3cccc(C)c3)cc2)C1 (centres undefined),-1.2,5.8,-40.3,-2.7,-25.5,-6.7,.,.
C/C(CC(=O)Nc1ccc(Cl)c(C(F)(F)F)c1)=N\NC(=O)c1cnccn1,49.0*,3.9,16.7,-37.3,34.5,9.6,25.3,.
O=C(NC1CCCC1)C(c1ccco1)N(C(=O)c1ccco1)c1ccccc1 (centres undefined),19.6,-0.9,8.2,8.7,26.1,11.1,.,.
Cc1ccccc1N1CCN(S(=O)(=O)c2nnc(NC(=O)c3ccco3)s2)CC1,46.3*,9.9,31.4,31.0,34.8,13.0,9.3,.
CCCCS(=O)(=O)N1CCCC(C(=O)Oc2ccc(Cl)cc2)C1 (centres undefined),16.1,25.5,2.0,8.6,37.1,-8.3,.,.
SMILES,tim10-1 inh,NLRP3 yeast inh,TIM10 inh,PfHsp90 yeast 2,tim23-1 inh,NALP1 yeast inh,tim10-1 conf,TIM10 conf
Cc1onc(-c2ccccc2)c1C(=O)NC(=S)Nc1sc2c(c1C#N)CCCC2,41.8*,35.8,54.1*,-6.4,40.1,17.1,27.5,33.0*
CN(C)C(=O)CSc1nnc(-c2cc(-c3cccs3)nc3ccccc23)o1,40.4*,30.8,31.8,9.8,33.7,20.8,38.2*,.
CCCCNC(=S)Nc1ccc(SC(F)F)cc1,53.4*,3.2,40.6*,-2.5,43.4,14.2,35.7*,30.0*
O=C(/C=C/c1cc2ccccc2o1)c1ccccc1O,40.5*,13.1,58.3*,-5.9,48.0,15.4,49.2*,57.8*
CCc1cc2c(=O)nc3n(c2s1)Cc1ccccc1/C3=C(/O)c1ccc(F)cc1,44.0*,17.6,18.6,-1.7,42.6,13.1,35.0*,.
O=S(Cc1ccc(Cl)cc1)c1ccccc1 (centres undefined),.,.,.,14.0,.,.,.,.
C[N+]1=C(/C=C/Nc2ccccc2Cl)C(C)(C)c2ccccc21,-0.2,6.0,0.0,-9.8,3.3,24.6,.,.
CCc1cccc(NC(=O)CS(=O)Cc2nc(-c3ccc(C)cc3)oc2C)c1 (centres undefined),47.2*,11.5,25.8,-21.3,31.3,-11.0,35.3*,.
O=C1c2cccc3c([N+](=O)[O-])ccc(c23)C(=O)N1c1ccc(Cl)cn1,77.2*,-8.0,73.6*,4.1,1.5,6.1,65.9*,88.8*
O=C(NCCCc1ccccn1)C1CCC(=O)N(Cc2cccc(F)c2)C1 (centres undefined),-4.2,17.7,-5.1,-2.7,-9.0,-17.4,.,.
Clc1ccc2c(c1)c1cc(Cl)ccc1n2CN1CCOCC1,62.5*,18.3,51.3*,.,-12.3,12.1,38.7*,59.1*
CCn1c(N2CCN(C(c3ccccc3)c3ccccc3)CC2)nc2c1c(=O)[nH]c(=O)n2C,.,.,.,6.0,.,.,.,.
O=C(NC1CCN(S(=O)(=O)c2ccc(F)cc2)CC1)c1cccc(F)c1,-0.3,-1.8,-1.3,4.5,-3.9,14.5,.,.
COc1cc2c(cc1OC)C(c1ccc(-c3cc(Cl)ccc3Cl)o1)=NCC2,45.8*,8.3,45.1*,-17.0,-2.4,7.8,43.5*,45.5*
COc1ccc(C(=O)Nc2ccc(S(=O)(=O)N3CCCCC3)cc2)cc1,47.7*,13.2,61.0*,2.8,43.2,4.4,64.4*,61.6*
O=C(Nc1ccc(F)cc1F)NC1CCN(Cc2c(F)cccc2Cl)CC1,-13.8,15.2,-20.1,8.2,-0.3,13.7,.,.
